# VACV mCherry inh = qHTS for Stage-Specific Inhibitors of Vaccinia Orthopoxvirus: mCherry Reporter Primary qHTS. 310,000 compounds, 0.63% hits. Vaccinia virus mCherry reporter infection, fluorescence. Potency, µM (doses to about 36.5 µM), inactives show at the highest dose activity change, negative = inhibition, usual class: inhibitors. AID 720579, 2013; calls by dose curve; tested in A549 cells; also: potency is read from the fitted curve at half-maximal effect; nearly all actives have a fitted effect of over 35% in size
# Lassa entry inh = qHTS for Inhibitors of binding or entry into cells for Lassa Virus; Lassa virus pseudotype entry inhibition, cell reporter; Potency, µM (titrated, usually from 37.9 µM), for the others: at the highest dose activity change, negative = inhibition, hits mostly inhibitors; 300,000 compounds, 1.2% hits; calls by dose curve; tested in HEK293 cells; also: potency is read from the fitted curve at half-maximal effect; nearly all actives have a fitted effect of over 50% in size
# Vaccinia Venus = qHTS for Stage-Specific Inhibitors of Vaccinia Orthopoxvirus: Venus Reporter Primary qHTS | Vaccinia virus Venus reporter expression, fluorescence | Potency, µM (doses to about 36.5 µM), for the others: at the highest dose activity change, negative = inhibition, actives largely listed as inhibitors | 330,000 compounds, 0.46% hits | AID 720580, 2013; calls by dose curve; tested in A549 cells; also: potency is read from the fitted curve at half-maximal effect; nearly all actives have a fitted effect of over 30% in size
# MARV entry inh = qHTS for inhibitors of binding or entry into cells for Marburg Virus; Marburg virus pseudotyped entry inhibition, cell reporter; Potency, µM (titrated, usually from 37.8 µM), for inactives: top-dose activity change, negative = inhibition, usual class: inhibitors; 300,000 compounds, 1.8% hits; calls by dose curve; tested in HEK293 cells; also: potency is read from the fitted curve at half-maximal effect
# FMDV antiviral = High Throughput Screening for Foot and Mouth Disease Virus Antivirals | FMDV antiviral cell-based qHTS | Potency, µM (highest dose often 57.9 µM), inactives show at the top dose activity change, negative = inhibition, hits mostly inhibitors | 410,000 compounds, 1.2% hits; calls by dose curve; tested in HEK293T cells; also: read-out not given here; potency is read from the fitted curve at half-maximal effect; nearly all actives have a fitted effect of over 45% in size
# HCMV antiviral = qHTS Assay for inhibitors of the human cytomegalovirus (HCMV); HFF cells, HCMV-luciferase reporter, 72 h; active compounds read low; activity change, negative = inhibition, % at 57.5 µM; 410,000 compounds, 4.5% hits; in the data active = activity change below about -60%; inconclusive = no clear call, values can overlap the other calls; inactive = above about -39%
#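 After 16 h attachment at 37C, HFF cells received test compound and HCMV-luciferase (1 PFU/cell); reporter luminescence read 72 h later, data normalized against buffer-only and known inhibitor Salinomycin.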
# The depositor's hits bear a star; i = inactive; ? = inconclusive; · = no result given; [ ] = another dose, or the depositor's remark. This is a sample that favours compounds with a hit; in the whole collection about 6.5% have one here. % is scaled to controls: 0 for no effect and ±100 for the full control effect.
SMILES,VACV mCherry inh,Lassa entry inh,Vaccinia Venus,MARV entry inh,FMDV antiviral,HCMV antiviral
Cc1sc2nc(CN3CCOCC3)nc(NS(=O)(=O)c3cc(Cl)ccc3Cl)c2c1C,·,·,·,·,17.1%,-106.4*
O=C(CCCC(=O)N(c1ccc2c(c1)OCCO2)C(C(=O)NC1CCCCC1)c1ccc(F)cc1)Nc1ccccn1 (centres undefined),-17.6%,1.7%,-22.8%,?,·,-68.4*
O=C(Nc1ccncc1)OCc1ccccc1,-11.3%,-5.9%,-6.5%,?,-21.0%,-16.2
CCOC(=O)C1(CCOc2ccccc2)CCN(Cc2cc(OC)c3c(c2)OCO3)CC1,-4.4%,?,-13.3%,2.82µM*,?,?
CC(C)CN1CCCC2(CCN(C(=O)c3cccc(F)c3)CC2)C1,·,·,·,·,-13.6%,·
CCn1c(C)cc(C(=O)CN2C(=O)c3ccccc3S2(=O)=O)c1C,-14.4%,1.41µM*,-6.4%,?,?,?
CCc1c(C)sc2nc(C(C)C)nc(SCC(=O)N3CCc4ccccc4C3)c12,28.8%,20.6µM*,29.2%,?,·,-90.3*
Cn1cccc1-c1nc2ccc(NC(=O)c3ccc([N+](=O)[O-])cc3)cc2[nH]1,13.4%,14.9%,-1.4%,25.9%,-16.7%,25.8
c1ccc(Nc2c3c(nc4ccccc24)CCC3)cc1,?,-37.7%,-5.2%,?,?,?
CCN1CCN(C(=O)c2ccc3c(c2)N(Cc2ccc(C)cc2)CCS3)CC1,·,·,·,·,27.4%,-84.6*
COc1ccc(NS(=O)(=O)c2ccc(-c3cnc(C4CC4)o3)cc2)cc1OC,·,·,·,·,-20.0%,-73.6*
Cc1cc(C)cc(NC(=O)NCc2c(-n3cccc3)sc3c2CCCC3)c1,-11.2%,-11.1%[46.1 µM],-0.7%,?,-6.8%,4.3
CC1=NC2=CC=CC3=NC(C(Cl)(Cl)Cl)=NC(=N1)N23,·,·,·,·,·,-21.0
O=C(Cc1cccs1)N[C@@H]1C(=O)N2C(C(=O)[O-])=C(C[n+]3ccccc3)CS[C@H]12,-13.4%,·,-7.4%,·,-5.9%,·
Cc1ccccc1N/C(SCc1cccc(Br)c1)=C(/C#N)C(N)=O,i,-20.8%,-7.8%,16.9%,-26.2%,-68.5*
OC[C@H]1OC([S-])[C@H](O)[C@@H](O)[C@@H]1O.[Au+] (some centres undefined),-14.6%,·,-0.5%,·,-0.5%,·
CCn1cnc2cc(NCc3nc4ccccc4n3Cc3ccccc3)ccc21,-25.3%,10µM*,-16.8%,?,-25.3%,-33.8
Cn1cc(-c2nc3cncnc3n(CCN)c2=O)c2ccccc21,·,·,·,·,-24.6%,·
Cc1cccc(C(=O)NC(=S)NNC(=O)c2ccccc2Cl)c1,-16.5%,?,-1.3%,?,-12.5%,-66.9*
CCN(CC)c1ccc(NC(=O)C(Cc2ccccc2)NS(=O)(=O)c2ccc(Br)s2)c(C)c1 (centres undefined),-8.2%,0.7%[46.1 µM],-7.0%,13.3%[46.1 µM],27.7%,-10.3
COc1ccc(C(=O)NNC(=S)NC(=O)c2cccnc2)cc1,1.1%,-25.5%,-7.5%,?,7.9%,-88.6*
CN1CCN(c2ncc3nc(-c4ccccc4)c(=O)n(-c4ccccc4)c3n2)CC1,·,·,·,·,-11.9%,·
Cc1[nH][nH]c(=O)c1C(c1ccc(-c2ccc(C(=O)O)cc2)o1)c1c(C)[nH][nH]c1=O,i,15.2%,-0.2%,-20.5%[46.1 µM],8.2%,-61.8*
CC(Sc1ncnc2c1cnn2-c1ccccc1)C(=O)NCC1CCCO1 (centres undefined),·,·,·,·,-4.0%,-2.7
CCN(c1ccccc1)S(=O)(=O)c1cc(C(=O)Nc2cccc(Cl)c2)ccc1F,?,12.6µM*,?,?,20µM*,-95.4*
SMILES,VACV mCherry inh,Lassa entry inh,Vaccinia Venus,MARV entry inh,FMDV antiviral,HCMV antiviral
Cc1ccc(N(CC(=O)NCc2ccc3c(c2)OCO3)C(=O)CCC(=O)Nc2ccccn2)cc1,-2.9%,?,-22.8%,-0.6%[46.1 µM],0.0%,-25.4
CCn1c(=O)c([N+](=O)[O-])c(N2CCSCC2)c2ccccc21,?,-1.0%,?,?,17.8µM*,?
CCc1ccccc1N(CC)C(=O)Cn1nc(Cc2ccncc2)c2ccccc2c1=O,-16.0%,-6.1%[46.1 µM],-13.8%,?,-9.6%,-71.7*
O=C(NCC1CCC2(CCN(Cc3cccc(-c4ccco4)c3)CC2)O1)c1ccccc1 (centres undefined),-14.6%,·,-0.3%,·,-5.2%,·
CNC(=O)NC1CCCC(C2=NC(C)=NCC2)C1 (centres undefined),·,·,·,4.6%,·,·
COC(=O)CCC(=O)NC(=S)Nc1ccc(S(=O)(=O)Nc2cc(OC)nc(OC)n2)cc1,-14.5%,9.4%,-10.0%,34.7%,108.4%,-25.8
Cc1ccc(/C=C/C(=O)c2ccc([N+](=O)[O-])o2)cc1,-22.9%,·,?,·,?,-79.2*
C=C1C(=O)[C@@]23[C@H](O)C[C@@H]4C(C)(C)CC[C@H](O)[C@]4(C)[C@@H]2C[C@H](O)[C@@H]1[C@H]3O,?,?,4.47µM*,20.6µM*,?,-76.2*
COc1ccc(N(CC(=O)N/N=C/c2cccs2)S(=O)(=O)c2ccccc2)cc1,-5.3%,?,-10.9%,-12.3%[46.1 µM],4.0%,-66.7*
Cc1nc2sccn2c(=O)c1S(=O)(=O)Nc1ccc(N2CCOCC2)c(Cl)c1,-3.0%,-26.7%[46.1 µM],-14.5%,-2.1%[46.1 µM],?,3.0
O=C(c1ccc(COc2ccc(F)cc2)o1)n1cccn1,i,14.4%,-11.0%,17.0%,7.1%,-103.8*
O=C(CCl)Nc1cc(-c2ccccc2)nn1-c1ccccc1,·,?,·,5.17µM*,-67.0%,-87.3*
CSc1ccc(C2c3[nH]c4ccccc4c3CCN2C(=O)c2ccnn2C)cc1 (centres undefined),?,?,-14.8%,?,17.2%,-11.1
COC(=O)c1nc(NC(=O)c2ccccc2Br)n[nH]1,i,-1.6%[46.1 µM],-14.0%,-14.2%[46.1 µM],20µM*,24.6
O=C(CCSCc1ccc(Cl)cc1)N1CCN(c2ccccc2F)CC1,-9.8%,-20.8%[46.1 µM],-4.9%,·,-18.6%,-33.1
Cc1nn(C(C)(C)C)c(OC(=O)c2cccs2)c1S(=O)(=O)c1ccccc1,?,11.2µM*,?,?,?,3.7
Fc1ccc(Nc2c3c(nc4ccccc24)CCC3)cc1,-28.4%,?,-23.2%,?,-25.8%,-63.9*
CCOC(=O)c1nc(Nc2ccc(Cl)cc2)c2c(C)noc2n1,-4.5%,8.9%[46.1 µM],-2.7%,·,5.2%,4.6
CC1=C(n2c(=O)c(-c3ccccc3)nc3ccccc32)C(=O)Nc2ccccc2N1,·,·,·,·,·,16.9

# Bioassay records as filed in PubChem BioAssay.
